Measurements from PubChem BioAssay AID1159580 (chemical genetic matrix, 2015).
About 2,000 (36%) of roughly 5,500 compounds were called active. Inconclusive results (about 18%) are left out. Cut-off read from the data, not from the text of the source: active = normalized growth mostly below about 0.91 (no sharp cut-off); inconclusive = no clear call, values can overlap the other calls; inactive = mostly above about 0.92. The list shows a part of the results.

Assay: chemical genetic growth profiling, strain panel (AID 1159580);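 note: tested at 20 µM; growth read once vehicle control cultures reached saturation at 30 °C; 1 = growth at the plate median or of vehicle wells; lower values mean less growth of the strain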
Details: S. cerevisiae deletion strains, growth OD

Measured: normalized growth

CCCCc1ccc(C(=O)O)nc1
inactive: locus YAL013W, strain DEP1, hits give low values 1.02 | locus YAL040C, strain CLN3, hits give low values 0.992 | locus YCL061C, strain MRC1 (second series), hits give low values 1 | locus YDR363W, strain ESC2, hits give low values 1.02 | locus YER002W, strain NOP16, hits give low values 1.05 | locus YGR078C, strain PAC10, hits give low values 1 | locus YJR075W, strain HOC1, hits give low values 1.07 | locus YNL175C, strain NOP13, hits give low values 0.988 | locus YNL197C, strain WHI3, hits give low values 1.01 | locus YNL224C, strain SQS1, hits give low values 0.979 | locus YNL322C, strain KRE1, hits give low values 1.02 | locus YOR083W, strain WHI5 (second series), hits give low values 1.05 | locus YPL055C, strain LGE1, hits give low values 1.03
